The list is not random: actives were taken first. Their share in the collection is about 2.4%.
POLI inh: blocks human DNA polymerase iota activity; Q9UNA4; Pol iota fluorescent replication assay, 10 min; Potency, µM (titrated, usually from 115 µM), inactives show at the top dose activity, negative = inhibition, hits mostly inhibitors; hit rate 1% among 390,000
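Fluorescent replication assay read twice, at 0 min and 10 min after adding 50 nM (final) substrate. Enzyme (10 nM) and compounds were first incubated 15 min at room temperature; enzyme-free buffer wells were negative controls.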
FEN1 inhibitor: blocks human flap endonuclease 1. P39748. Recombinant FEN1 flap cleavage, fluorescence, 15 min. Potency, µM (doses to about 114 µM), for inactives: at the highest dose activity change, negative = inhibition, most hits filed as inhibitors. hit rate 0.35% among 390,000; also: % is scaled to controls: 0 for no effect and ±100 for the full control effect; nearly all actives have a fitted effect of over 65% in size
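Concentration–response screening of FEN1 (10 nM): 15 min compound preincubation at room temperature, reaction started with 50 nM substrate and read at 0 and 15 min. Corrected, normalized data were fitted by a four-parameter Hill equation.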
TDP1 block: inhibitors of human tyrosyl-DNA phosphodiesterase TDP1; Q9NUW8; recombinant TDP1, AlphaScreen DNA substrate cleavage; Potency, µM (highest dose often 130 µM), inactives show top-dose activity change, negative = inhibition, usual class: inhibitors; hit rate 0.28% among 350,000; also: % is scaled to controls: 0 for no effect and ±100 for the full control effect; nearly all actives have a fitted effect of over 40% in size
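Steps: enzyme plus compound, 15 min RT; add biotin/phosphotyrosine-FITC oligonucleotide (15 nM final), react 5 min; add donor/acceptor beads (10 ug/ml final), 10 min; read AlphaScreen. Tdp1 at 1 nM final.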
Pol eta inh-1: DNA polymerase eta (human) inhibition; recombinant Pol eta, fluorescent DNA replication assay; Q9Y253; hit rate 1.2% among 390,000; Potency, µM (top dose mostly 114 µM), without a hit: at the highest dose activity change, negative = inhibition, most hits filed as inhibitors; also: % is scaled to controls: 0 for no effect and ±100 for the full control effect
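Pol eta (10 nM) was preincubated with compounds for 15 min at room temperature, after which fluorescent replication substrate (50 nM final) was added to start the reaction. Fluorescence was read kinetically at 0 and 10 min.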
Pol kappa inh-1: DNA polymerase kappa (human) inhibition. Q9UBT6. purified Pol kappa, fluorescent DNA synthesis assay, 10 min. Potency, µM (top dose mostly 107 µM), inactives show at the highest dose activity, negative = inhibition, most hits filed as inhibitors. hit rate 0.53% among 400,000. AID 588579; also: % is scaled to controls: 0 for no effect and ±100 for the full control effect
Target sequence (Q9UBT6 whole entry, looked up): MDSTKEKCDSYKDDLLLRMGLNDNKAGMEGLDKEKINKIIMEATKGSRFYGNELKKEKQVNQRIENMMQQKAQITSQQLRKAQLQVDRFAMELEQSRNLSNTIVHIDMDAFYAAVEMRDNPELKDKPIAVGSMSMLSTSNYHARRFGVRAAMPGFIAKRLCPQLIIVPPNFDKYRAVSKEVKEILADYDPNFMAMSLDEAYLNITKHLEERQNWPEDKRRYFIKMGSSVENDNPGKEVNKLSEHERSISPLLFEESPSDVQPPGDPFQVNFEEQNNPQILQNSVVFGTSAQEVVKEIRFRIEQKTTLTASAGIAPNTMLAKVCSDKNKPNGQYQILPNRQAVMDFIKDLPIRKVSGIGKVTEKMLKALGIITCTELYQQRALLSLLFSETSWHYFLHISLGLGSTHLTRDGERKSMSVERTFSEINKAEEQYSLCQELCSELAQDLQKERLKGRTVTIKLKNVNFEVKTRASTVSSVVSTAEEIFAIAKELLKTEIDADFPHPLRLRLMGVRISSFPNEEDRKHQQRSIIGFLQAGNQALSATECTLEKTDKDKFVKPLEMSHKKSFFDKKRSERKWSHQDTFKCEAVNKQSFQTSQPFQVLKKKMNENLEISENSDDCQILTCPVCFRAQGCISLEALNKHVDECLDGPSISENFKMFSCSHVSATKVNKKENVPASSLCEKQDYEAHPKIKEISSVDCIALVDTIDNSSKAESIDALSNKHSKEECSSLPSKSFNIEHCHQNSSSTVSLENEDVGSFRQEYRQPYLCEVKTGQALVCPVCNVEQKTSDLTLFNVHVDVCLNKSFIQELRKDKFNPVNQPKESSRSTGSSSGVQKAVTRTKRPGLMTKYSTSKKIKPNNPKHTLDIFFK
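10 nM Pol kappa preincubated 15 min at room temperature with compounds, then reaction started with substrate at 50 nM final. Fluorescence read kinetically at 0 and 10 min; buffer-only wells served as negative control.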
POLB inh: inhibitors of human DNA polymerase beta | Potency, µM (highest dose often 114 µM), for the others: top-dose activity change, negative = inhibition, usual class: inhibitors | Pol beta primer extension/strand displacement, fluorescence kinetic | hit rate 1.3% among 340,000 | AID 485314 | P06746; also: % is scaled to controls: 0 for no effect and ±100 for the full control effect
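Pol beta (10 nM) and compounds were preincubated 15 min at room temperature, then 50 nM substrate (final) started primer extension/strand displacement. Reads were taken at 0 and 10 min; concentration-response data were fitted to a four-parameter Hill equation.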
TbPGK inh: blocks T. brucei phosphoglycerate kinase; TbPGK coupled GAPDH assay, Kinase-Glo luminescence; shares compounds with Pol kappa inh-1; hit rate 79% among 500; Potency, µM (series often up to 57.5 µM), inactives show at the highest dose activity change, negative = inhibition, actives largely listed as inhibitors; also: % is scaled to controls: 0 for no effect and ±100 for the full control effect; nearly all actives have a fitted effect of over 65% in size
Pol iota confirm: Inhibitors of human DNA polymerase iota, confirmation; hit rate 77% among 1,500; shares compounds with Pol kappa inh-1; Pol iota primer extension, TAMRA/BHQ fluorescence; Potency, µM, actives largely listed as inhibitors
Pol kappa inh-2: confirmation of human DNA polymerase kappa inhibitors; shares compounds with Pol eta inh-1; purified Pol-kappa, fluorescent strand-displacement substrate; Potency, µM, usual class: inhibitors; hit rate 76% among 920
Pol eta inh-2: confirmation of human DNA polymerase eta inhibitors; hit rate 64% among 2,600; shares compounds with Pol eta inh-1; Potency, µM, most hits filed as inhibitors; Pol eta primer extension, TAMRA/BHQ fluorescence, 10 min
Numbers without * were called inactive; ? = inconclusive; · = no result given; [ ] = remark or other dose. Calls follow the shape of the dose curve; as a rule, active = well fitted curve in the direction sought with a large enough effect; inconclusive = small, poorly fitted or top-dose-only effect, or another doubt; inactive = no such curve, though single readings can be large; an effect the other way counts as inactive or inconclusive. Potency is read from the fitted curve at half-maximal effect.

SMILES	POLI inh	FEN1 inhibitor	TDP1 block	Pol eta inh-1	Pol kappa inh-1	POLB inh	Pol iota confirm	Pol eta inh-2	others
CC(NC(=O)COC(=O)/C=C/c1ccc2c(c1)OCO2)c1ccccc1 (stereo not given)	3%	19%	2%	1%	-15%	·	·	·
Cc1nn(C(C)C(=O)NC2C(=O)N3C(C(=O)O)=C(CSc4nnnn4C)CSC23)cc1Cl (stereo not given)	16µM*	-1%	-9%	20µM*	?	25µM*	·	?	TbPGK inh=-25%
Cc1ccc(-c2ccc(/C=N/NC(N)=S)o2)cc1	45%	-12%	·	-10%	-9%	3%	·	·
CN1N/C(=C\c2ccccc2)N=C2C(=O)N(C)C(=O)N=C21	-98%	?	2%	·	?	·	2.7*	5.4*
O=C(/C=C/c1ccco1)NCC1OCCc2ccccc21 (stereo not given)	14µM*	?	·	13µM*	35µM*	14µM*	42*	43*
O=C(c1cccc(-n2cccc2)c1)N1CCN(S(=O)(=O)c2ccccc2)CC1	8.9µM*	?	·	8.9µM*	18µM*	·	4.2*	8.5*
Cc1ccc2c(c1)N(C)/C(=C/c1cccc[n+]1CCO)S2	-11%	-21%	·	0%	-9%	?	·	·
COc1ccc(NC(=O)/C(C#N)=C\c2ccc(OCc3ccc(C(=O)O)cc3)c(OC)c2)cc1	32µM*	?	?	?	-4%	8%	?	?
COCCNS(=O)(=O)c1cc(-c2nn(C)c(=O)c3ccccc23)ccc1C	8%	-12%	-6%	?	-5%	11%	·	·
Cc1cc(C)c(NC(=O)COC(=O)c2ccc([N+](=O)[O-])s2)c(C)c1	27%	1%	-2%	-13%	-18%	-6%	·	·
CC1CCN(S(=O)(=O)c2ccc3ccccc3c2)CC1	-1%	-18%	-5%	-4%	-13%	-3%	·	·
Oc1c(C(c2cccc(Cl)c2)N2CCOCC2)sc2nc(-c3ccco3)nn12 (stereo not given)	3%	17%	-3%	-8%	-4%[60.1 µM]	1%	·	·
Cc1cc(NC(=O)CSc2nc3c(c(-c4cccnc4)c2C#N)CCC3)no1	28%	-21%	0%	?	2%	1%	38*	·	Pol kappa inh-2=38*
COc1cc(OC)c(OC)cc1/C=C1\Oc2cc(OCC(=O)N3Cc4ccccc4C[C@H]3C(=O)O)ccc2C1=O	?	?	·	22µM*	79µM*	?	27*	21*
Cc1cc(=O)[nH]c(NN=Cc2c(Cl)cccc2Cl)n1	16%	-8%	·	-13%	-7%	·	·	·
COc1ccc(CN=C2NC(=O)CC(C(=O)Nc3ccc(F)cc3)S2)cc1 (stereo not given)	-2%	1%	0%	-15%	-7%	-10%[57.1 µM]	·	·
CCc1ccccc1NC(=O)c1ccc(CN2C(=O)CCn3nc(C)cc32)cc1	38%	0%	3%	-14%	8%	-1%	·	·
O=Cc1ccc2oc3nc4n(c(=O)c3c(=O)c2c1)CCCS4	7.9µM*	50µM*	10µM*	2.5µM*	20µM*	8.9µM*	4.7*	11*	Pol kappa inh-2=8.4*
CN(Cc1ccco1)c1ncnc2ccc(-c3ccoc3)cc12	28µM*	-22%	1%	-26%	?	·	17*	38*	Pol kappa inh-2=17*
CC(C)C(=O)c1cn(CC(=O)NCC2CCCO2)c2ccccc12 (stereo not given)	6%	-2%	1%	-3%	-9%	7%	·	·
CCC(=O)Nc1ccc(C(=O)COC(=O)c2nc3nccc(C)n3n2)cc1	4µM*	?	16µM*	3.5µM*	?	·	17*	27*	Pol kappa inh-2=17*
C[C@@H]1O[C@@H](O[C@H]2[C@H](O)[C@@H](O)[C@H](Oc3c(-c4ccc(O)c(O)c4)oc4cc(O)cc(O)c4c3=O)O[C@@H]2CO)[C@H](O)[C@H](O)[C@H]1O	?	?	6%	?	?	·	·	·
O=C(N/N=C/C=C/c1ccccc1[N+](=O)[O-])c1ccncc1	15%	7%	0%	-15%	6%	20%	·	·
CCc1n[nH]c(=S)n1/N=C/c1cc(OC)cc([N+](=O)[O-])c1O	?	-29%	3%	20µM*	-35%	2%	34*	60*
CN(CC(=O)Nc1c(Cl)cccc1Cl)C(=O)c1cccc(-n2cccc2)c1	14µM*	-11%	·	20µM*	79µM*	·	17*	30*
SMILES	POLI inh	FEN1 inhibitor	TDP1 block	Pol eta inh-1	Pol kappa inh-1	POLB inh	Pol iota confirm	Pol eta inh-2	others
O=C1ON=C(c2ccccc2)/C1=C/c1ccc(-c2ccccc2[N+](=O)[O-])o1	?	-3%	-5%	22µM*	-24%	-27%	?	48*
NCC(O)c1ccc(O)c(O)c1 (stereo not given)	35µM*	1%	?	?	7.5µM*	35µM*	47*	?
CCOC(=O)c1[nH]c2c(c1C)C(=O)CC(c1ccco1)C2 (stereo not given)	?	?	?	20µM*	56µM*	28µM*	67*	60*
O=C(NCCO)c1ccc2[nH]c3c(c2c1)CCCC3	38%	-7%	3%	-12%	0%	8%	·	·
O=[N+]([O-])c1cc(/C=N/n2c(-c3ccncc3)n[nH]c2=S)ccc1Cl	13µM*	50µM*	9%	50µM*	?	2.5µM*	17*	43*
COc1ccc(OC)c(NC(=O)C(OC(=O)CNC(=O)c2ccccc2)c2ccccc2)c1 (stereo not given)	·	·	1%	·	·	·	·	·
O=C(Nc1ccc2nc(-c3ccccc3)[nH]c2c1)c1ccco1	?	-11%	5%	?	-33%	?	·	·
CC(C)N1CCc2c(sc(NC(=O)C3CCCCC3)c2C(N)=O)C1	4%	-1%	·	-6%	4%	5%	·	·
CCCSC1=N/C(=C\C=C\c2ccco2)C(=O)S1	10µM*	50µM*	·	7.1µM*	22µM*	5.6µM*	?	60*

Screening results (PubChem BioAssay)
